Screening results deposited in PubChem BioAssay by several laboratories.
Bead autofluor: counter-screen for toxin protease inhibitors: compound fluorescence. compound autofluorescence counterscreen, microsphere flow cytometry; stronger effect = higher value. fluorescence intensity (concentration not given with the values). hit rate 3.1% among 360,000; in the data active = fluorescence intensity above about 16000; inconclusive = no clear call, values can overlap the other calls
Anthrax LF prot: Bacillus anthracis LF protease inhibitors, primary screen, biochemical, multiplex microsphere, MLPCN library | multiplex microsphere protease cleavage assay | Lethal factor (Bacillus anthracis), P15917 | inhibition, % at 10 µM | hit rate 0.12% among 360,000
BoNT-A LC inh2: BoNT/A light chain protease inhibitors, primary screen, biochemical, flow cytometry, MLPCN library | Botulinum neurotoxin type A light chain protease (Clostridium botulinum A str. ATCC 3502) | multiplex microsphere protease substrate cleavage | inhibition, % at 10 µM | hit rate 0.17% among 360,000
BoNT F protease: BoNT/F light chain protease inhibitors, primary screen, biochemical, flow cytometry, MLPCN library | hit rate 0.22% among 360,000 | inhibition, % at 10 µM | Multiplex microsphere protease cleavage assay | AID 588497, 2011 | Botulinum neurotoxin type F light chain protease (Clostridium botulinum); in the data active = inhibition above about 35%, passing the limit was not always enough; inconclusive = no clear call, values can overlap the other calls
GDH-TPI counter: GDH-TPI coupling enzyme inhibitors, primary screen, artefact control for M. tuberculosis FBA inhibitor project, biochemical, absorbance, full deck; GDH-TPI coupled enzyme counterscreen, NADH absorbance; inhibition, % at 4.8 µM; hit rate 1.2% among 360,000; in the data active = inhibition above about 30%
FBA Mtb inh: Mtb FBA enzyme inhibitors, primary screen, biochemical, fluorescence, strain H37Rv; hit rate 2.3% among 360,000; Fructose-bisphosphate aldolase (Mycobacterium tuberculosis (strain ATCC 25618 / H37Rv)), …; inhibition, % at 1 µM; AID 588726, 2011; purified M. tuberculosis FBA, fluorescence read-out; in the data active = inhibition above about 27%
Large screens that a line does not name were inactive; ! = a repeat was not active. A selection: hits, their analogues and other compounds. The true share with any hit is near 6.6%. Cut-off read from the data, not from the text of the source, unless noted: active = inhibition above about 30%; inconclusive = no clear call, values can overlap the other calls; inactive = below that.

Cc1cc(NC(=O)COC(=O)CSCc2ccc(Cl)c(Cl)c2)no1	Bead autofluor 22915, BoNT-A LC inh2 inconclusive
COC(=O)n1c(=O)oc2cc(S(=O)(=O)N3CCCCC3)ccc21	Bead autofluor 21823, BoNT-A LC inh2 inconclusive
CCCn1c(=N)c(C(=O)NCC2CCCO2)cc2c(=O)n3cccc(C)c3nc21 (stereo unspecified)	FBA Mtb inh active
COc1cc2[nH]c(=O)n(CCCCCC(=O)NCCCN3CCCC3=O)c(=O)c2cc1OC	Bead autofluor 16148
CCNC(=S)NNC(=O)c1cccn(Cc2ccc(Cl)cc2Cl)c1=O	Bead autofluor 22212, BoNT-A LC inh2 inconclusive, GDH-TPI counter 32
N#Cc1c(N2CCCCC2)nc(N2CCCCC2)c2c1CCN(Cc1ccccc1)C2	Bead autofluor 18858, BoNT-A LC inh2 inconclusive
N#Cc1c(N)c(C#N)c(-c2ccc3c(c2)OCO3)c2c1CCCC2	GDH-TPI counter 41
O=C1C=C(O)C(n2cncn2)C(c2ccc3c(c2)OCO3)C1 (stereo unspecified)	none
Cc1cccc(NS(=O)(=O)c2ccc3oc(=O)ccc3c2)c1C	none
CN(C)c1ccc(/C=C(/NC(=O)c2ccccc2Cl)C(=O)NCCN2CCOCC2)cc1	GDH-TPI counter 42
CC1=C(C)C(=O)N(CCC(=O)O)C1=O	Bead autofluor 20985
Cc1ccc2c(C)c3ccc4ccccc4c3c[n+]2c1	FBA Mtb inh active
COc1ccc(N(C)C(=O)CCC(=O)Nc2ccc3nc(N4CCOCC4)cc(C)c3c2)c(OC)c1	Bead autofluor 16645
Cc1cc(C)cc(N(CC(=O)NC(C)(C)C)C(=O)CNC(=O)c2cccs2)c1	none
Cc1ccc(C(=O)C(OC(=O)CNS(=O)(=O)c2ccccc2)c2ccccc2)cc1 (stereo unspecified)	Bead autofluor 19423, BoNT-A LC inh2 inconclusive
COCCNC(=O)/C(C#N)=C/c1cccs1	GDH-TPI counter 48 (no result: Bead autofluor, Anthrax LF prot, BoNT-A LC inh2, BoNT F protease)
O=c1[nH]c(=S)n(CCC2=CCCCC2)c(O)c1C=NCc1cccnc1	Bead autofluor 24166, BoNT-A LC inh2 inconclusive
CCOc1ccccc1NC(=O)Nc1cccc(NC(C)=O)c1	Bead autofluor inconclusive
C[C@H](CCC(=O)NCC(=O)O)[C@H]1CC[C@H]2C3[C@H](O)C[C@@H]4C[C@H](O)CC[C@]4(C)[C@H]3C[C@H](O)[C@]12C (stereo partly specified)	none
CC1(C)NC(=O)N(CCOCCOc2ccccc2)C1=O	none
COc1ccc(-c2nc3ccccc3[nH]2)cc1	none
O=C(NC1CC1)c1ccc2c3c(cccc13)CC2	none
COC(=O)c1sccc1NC(=O)Cc1ccc(OC)cc1	none
CCC(C)Sc1cccc(-c2nc3ccc(C)cn3c2NC2CCCCC2)c1 (stereo unspecified)	none
Cc1c(Cl)cccc1N=c1c([N+](=O)[O-])nn(-c2ccccc2)n1O	none
COc1ccc(CNc2cc(C)ccc2C)c(OC)c1OC	Bead autofluor 19482
C=CCc1cc(OC)ccc1OCC(O)CN1CCN(c2ccc(OC)cc2)CC1 (stereo unspecified)	Bead autofluor 22414!, BoNT-A LC inh2 inconclusive
Cc1cc(OC(=O)Nc2ccccc2)ccc1Cl	none
COc1ccccc1/C=N/NC(=S)NCc1ccco1	BoNT F protease inconclusive, GDH-TPI counter 38
CC(C)Nc1cc(C(C)(C)C)nc2c(-c3ccccc3)cnn12	FBA Mtb inh 29
COc1ccccc1NS(=O)(=O)c1ccc(C(=O)NCCCN2CCCC2=O)cc1	none
COC(=O)c1cc(C(=O)OCC(=O)c2ccc[nH]2)cc([N+](=O)[O-])c1	none
CCCNC(=O)c1cc(OC)c(OC)cc1[N+](=O)[O-]	Bead autofluor 24245, BoNT-A LC inh2 inconclusive
Cc1ccc(N2C(=O)c3n[nH]c(C)c3C2c2ccco2)cc1 (stereo unspecified)	Bead autofluor 22119, BoNT-A LC inh2 inconclusive
COc1ccc(/C=C2/C(=O)OCc3cc(OC)c(OC)cc32)cc1	none
Cc1nc2nc(CCc3ccccc3)nn2c(C)c1Cl	none
CN1CCN(S(=O)(=O)c2ccc(NC(=O)c3ccc(F)cc3Cl)cc2)CC1	BoNT F protease 47.4
Nc1c(C(=O)c2ccc(Cl)cc2)oc2ccccc12	none
CC12CN3CC(C)(CN(C1)C3c1ccc(Br)cc1)C2 (stereo unspecified)	Bead autofluor 22475
CC1(C(=O)NS(=O)(=O)c2cccc(C#N)c2)CCN1C(=O)CC1CCCCC1 (stereo unspecified)	none
Cc1ccc(S(=O)(=O)N2CCCC2CNC(=O)C(=O)NCCN2CCOCC2)cc1 (stereo unspecified)	none (no result: Bead autofluor, Anthrax LF prot, BoNT-A LC inh2, BoNT F protease)
CSc1nc(N)nc(SCC(=O)CC(=O)OC(C)C)c1C#N	Bead autofluor 20850, BoNT-A LC inh2 inconclusive
O=C(COC(=O)CCC(=O)c1ccccc1)Nc1nnc(-c2ccccc2)o1	Bead autofluor inconclusive
O=c1c2cc(N3CCOCC3)ccc2[nH]c(=S)n1Cc1ccco1	Bead autofluor inconclusive, Anthrax LF prot inconclusive, BoNT-A LC inh2 inconclusive, BoNT F protease inconclusive
CCOCCCn1c(=NC(C)=O)c(C(=O)OCC)cc2c(=O)n3ccccc3nc21	Bead autofluor 23789!
O=C(NNS(=O)(=O)c1ccc(F)cc1)C1CC(c2cccnc2)=NO1 (stereo unspecified)	none
Cc1cccc(NC(=O)N2CCN(Cc3ccc4c(c3)OCO4)CC2)c1C	none
COc1ccc(N2C(=O)CSC23C(=O)N2CCCc4cccc3c42)cc1 (stereo unspecified)	none
Cc1c(-c2ccccc2)nc(N)c(C#N)c1-c1ccco1	Bead autofluor 20557
CCOc1ccc(-n2c(=O)c3sccc3n(CC(=O)NCc3ccco3)c2=O)cc1	Bead autofluor 19457
CCOc1cc(NC(=S)NCCc2ccccc2)c(OCC)cc1NC(C)=O	none
Cc1ccc2nc(NC(=O)COC(=O)c3ccc(Br)o3)sc2c1	none
O=c1[nH][nH]c2nc(C(F)(F)F)cc(C(F)(F)F)c12	Bead autofluor 22696, BoNT-A LC inh2 inconclusive
CC(C)=CCN1CCN(Cc2ccc(Sc3nncn3C)o2)CC1CCO (stereo unspecified)	none
COc1ccc(C)cc1NC(=O)NC1CCN(Cc2ccccc2)CC1	none
Nc1nonc1-n1nnc(C(=O)N/N=C/c2ccc(O)cc2)c1COc1ccc(F)cc1	GDH-TPI counter 32
CCC(=O)Nc1sccc1C(=O)OC	Bead autofluor 22995, BoNT-A LC inh2 inconclusive
Cc1ccc(S(=O)(=O)NNC(=O)CCC(=O)Nc2ccccc2Cl)cc1	none
COc1cc(C2=NC(CO)(CO)CO2)cc(OC)c1OC	none
CN1CC(C(=O)O)Cc2c1ccc1ccccc21 (stereo unspecified)	FBA Mtb inh 102
Cc1cc(/C=C(/C#N)c2cccc(F)c2)c(C)n1-c1cccnc1	GDH-TPI counter 38.2
O=C(Oc1cccc2c(O)cccc12)c1ccco1	none
CCn1nnc(NC(=O)CSc2ccc(Cl)cc2)n1	Bead autofluor 24449
N#Cc1c(-c2ccco2)cc(-c2cccnc2)nc1N	FBA Mtb inh 181
O=C(O)COc1ccc(NC(=O)c2ccc3c(c2)C(=O)N(C2CCCCC2)C3=O)cc1	none
O=C(Cc1ccccc1)N/N=C/c1ccc2c(c1)OCO2	none
CCn1cc(/C=C(\NC(=O)c2ccccc2)C(=O)NCCN2CCOCC2)c2ccccc21	GDH-TPI counter 48
